Source: PubChem BioAssay
Compounds with a hit are over-represented: about 28% of the library has one in this group of screens.
CYP2C9 inh: blockers of cytochrome P450 2C9 activity – biochemical, luminescence, ADME assay, primary screen; P11712; CYP2C9 Supersomes, luciferin-H conversion; inhibition, % at 5 µM; 20% of 96,000 active;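 active = blocking of liver enzyme CYP2C9 beyond about 50% at 5 µM, limit read from the data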
CYP2C9 activ: human CYP2C9 activators, primary screen, biochemical, luminescence; Cytochrome P450 2C9 (Homo sapiens), P11712; recombinant CYP2C9, luciferin-H conversion; stronger effect = higher value; factor 1 = untreated enzyme, 0 = blocked; activation factor at 5 µM; 1.4% of 96,000 active;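 active = activation factor of 2 or more for CYP2C9 at a 5 µM dose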;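 note: 0 = sulfaphenazole-blocked wells and 1 = vehicle-only wells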
Mac1 fbg enh: enhancers of CD11b/CD18 adhesion to fibrinogen, primary screen, K562 cells, luminescence | Integrin beta-2 (Homo sapiens) + Integrin alpha-M (Homo sapiens), P05107+P11215 | ATPlite luminescence | activation, % at 10 µM | 0.07% of 93,000 active;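 active = 10 µM primary screen giving 50% or more activity, confirmed by 40% or more on retest at that dose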
Target sequence (P05107 whole entry, looked up, other chains not shown): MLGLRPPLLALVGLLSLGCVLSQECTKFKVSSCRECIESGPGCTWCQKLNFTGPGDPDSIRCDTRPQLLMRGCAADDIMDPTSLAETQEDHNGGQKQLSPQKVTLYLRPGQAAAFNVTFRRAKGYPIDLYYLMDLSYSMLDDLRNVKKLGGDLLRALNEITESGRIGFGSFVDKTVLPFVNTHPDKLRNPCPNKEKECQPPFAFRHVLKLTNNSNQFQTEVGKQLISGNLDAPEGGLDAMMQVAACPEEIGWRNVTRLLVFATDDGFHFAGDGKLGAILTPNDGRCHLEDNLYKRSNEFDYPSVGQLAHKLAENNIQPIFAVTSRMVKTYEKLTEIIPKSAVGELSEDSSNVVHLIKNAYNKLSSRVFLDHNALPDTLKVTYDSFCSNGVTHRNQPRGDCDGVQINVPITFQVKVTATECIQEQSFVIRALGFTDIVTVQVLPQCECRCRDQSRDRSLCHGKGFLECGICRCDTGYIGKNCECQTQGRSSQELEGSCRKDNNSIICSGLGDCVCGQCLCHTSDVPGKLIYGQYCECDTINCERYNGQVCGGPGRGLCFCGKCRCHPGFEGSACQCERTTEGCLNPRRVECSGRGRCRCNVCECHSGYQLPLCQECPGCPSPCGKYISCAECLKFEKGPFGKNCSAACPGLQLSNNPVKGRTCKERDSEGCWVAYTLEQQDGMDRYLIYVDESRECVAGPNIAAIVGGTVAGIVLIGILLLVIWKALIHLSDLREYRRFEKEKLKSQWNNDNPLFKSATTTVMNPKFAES
CYP2C19 inh: blockers of cytochrome P450 2C19 activity – biochemical, luminescence, ADME assay, primary screen; inhibition, % at 5 µM; 21% of 96,000 active; CYP2C19 Supersomes, luciferin-H EGE luminescence, 30 min;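 active = CYP2C19 inhibition above a set limit at 5 µM in the primary screen, cut at about 50% in these data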;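 note: plate controls were negative control wells for no effect and 2.5 mM tranylcypromine positive control for full effect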
CYP2C19 act: human CYP2C19 activators, primary screen, biochemical, luminescence | 96,000 tested, under 10 active | activation factor at 5 µM | AID 1025, 2008 | recombinant CYP2C19, luciferin-H EGE luminescence; stronger effect = higher value; 0 = fully inhibited enzyme, 1 = untreated enzyme;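 active = activation factor of at least 2 at 5 µM in the primary screen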;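 note: 0 = wells with 2.5 mM tranylcypromine and 1 = vehicle-only wells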
Mac1 fbg inh: inhibitors of CD11b/CD18 adhesion to fibrinogen, primary screen, K562 cells, luminescence; ATPlite luminescence; Mn2+ added to activate the integrin; inhibition, % at 10 µM; 0.54% of 93,000 active;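 active = primary inhibition of 50% or more at 10 µM, then 40% or more on retest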
The depositor's hits bear a star.

Results for CCC1Oc2ccc(C)cc2N(CC(=O)NCc2cc(OC)ccc2OC)C1=O (stereo not drawn) ?
CYP2C9 inh: 16; CYP2C9 activ: 0.8; CYP2C19 inh: 73*; CYP2C19 act: 0.3

How did N#CCCn1cc(/C=N/NC(=O)c2ccncc2)c(-c2ccc(F)cc2)n1 do in these assays?
Mac1 fbg enh: 14; Mac1 fbg inh: -6

Results for CS(=O)(=O)N1N=C(c2ccccc2)CC1c1cccs1 (stereo not drawn) ?
CYP2C9 inh: 24; CYP2C9 activ: 0.8; CYP2C19 inh: 55*; CYP2C19 act: 0.5

Results for O=C(CCSc1nc(-c2ccco2)cc(C(F)(F)F)n1)NCCc1ccccc1 ?
CYP2C9 inh: 51*; CYP2C9 activ: 0.5; Mac1 fbg enh: 8; CYP2C19 inh: 39; CYP2C19 act: 0.6; Mac1 fbg inh: -20

What do the screens show for `COc1cccc(C2=NOC(C(=O)Nc3cccc(C(C)=O)c3)C2)c1` (stereo not drawn)?
CYP2C9 inh: 21; CYP2C9 activ: 0.8; Mac1 fbg enh: -3; CYP2C19 inh: 36; CYP2C19 act: 0.6; Mac1 fbg inh: -12

Results for Cn1c(=O)n(Cc2ccccc2)c2ccccc21 ?
CYP2C9 inh: 3; CYP2C9 activ: 1; Mac1 fbg enh: 0; CYP2C19 inh: 19; CYP2C19 act: 0.8; Mac1 fbg inh: 3

How did CCC(=O)N1CCN(c2nc(-c3ccccc3)c3c(c2C#N)CCCC3)CC1 do in these assays?
CYP2C9 inh: 69*; CYP2C9 activ: 0.3; Mac1 fbg enh: 2; CYP2C19 inh: 83*; CYP2C19 act: 0.2; Mac1 fbg inh: -8

What do the screens show for `COc1ccccc1C(=O)Nc1ccc2c(c1)nc1n2CCSC1`?
CYP2C9 inh: -97; CYP2C9 activ: 2*; Mac1 fbg enh: 0; CYP2C19 inh: 18; CYP2C19 act: 0.8; Mac1 fbg inh: -6

How did O=C(N/N=C/c1cccs1)c1ccc2c(c1)OCO2 do in these assays?
Mac1 fbg enh: -7; Mac1 fbg inh: 19

How did CN1CCN(c2ccc(S(=O)(=O)N3CCCCC3)cc2NC(=O)Cc2ccc(Cl)cc2)CC1 do in these assays?
Mac1 fbg enh: 1; Mac1 fbg inh: -11

Results for O=C(C1CCCN(S(=O)(=O)c2cnc[nH]2)C1)N1CCN(Cc2ccccc2)CC1 (stereo not drawn) ?
CYP2C9 inh: 4; CYP2C9 activ: 1; Mac1 fbg enh: -3; CYP2C19 inh: 1; CYP2C19 act: 1; Mac1 fbg inh: -8

Results for CC(=O)N(c1ccc(N(C(C)=O)S(=O)(=O)c2cccs2)cc1)S(=O)(=O)c1cccs1 ?
CYP2C9 inh: 73*; CYP2C9 activ: 0.3; Mac1 fbg enh: 0; CYP2C19 inh: 22; CYP2C19 act: 0.8; Mac1 fbg inh: -4

How did CCOC(=O)CSc1cc(CS(=O)(=O)c2ccccc2)nc(-c2ccccc2)n1 do in these assays?
CYP2C9 inh: 54*; CYP2C9 activ: 0.5; Mac1 fbg enh: -2; CYP2C19 inh: 81*; CYP2C19 act: 0.2; Mac1 fbg inh: -11

Results for CCCCCCOC(=O)Sc1nc2ccccc2o1 ?
CYP2C9 inh: 65*; CYP2C9 activ: 0.3; Mac1 fbg enh: -4; CYP2C19 inh: 52*; CYP2C19 act: 0.5; Mac1 fbg inh: 29

How did O=C(NCCCCNC(=O)c1c(F)c(F)c(F)c(F)c1F)c1c(F)c(F)c(F)c(F)c1F do in these assays?
CYP2C9 inh: 1; CYP2C9 activ: 1; Mac1 fbg enh: 0; CYP2C19 inh: -19; CYP2C19 act: 1.2; Mac1 fbg inh: 2

What do the screens show for `Cc1nn(-c2ccccc2)c(C)c1C(=O)OCC(=O)NC12CC3CC(CC(C3)C1)C2`?
CYP2C9 inh: 27; CYP2C9 activ: 0.7; CYP2C19 inh: 68*; CYP2C19 act: 0.3

How did Cc1ccc(-c2csc3nc(SCC(=O)N(C)C)n(Cc4ccccc4)c(=O)c23)cc1 do in these assays?
Mac1 fbg enh: 14; Mac1 fbg inh: -9

What do the screens show for `COc1ccc(CCNC(=O)CCC(=O)N2CCN(S(=O)(=O)c3ccc(Cl)cc3)CC2)cc1OC`?
CYP2C9 inh: 14; CYP2C9 activ: 0.9; Mac1 fbg enh: 2; CYP2C19 inh: 0; CYP2C19 act: 1; Mac1 fbg inh: 2

How did O=C(NCC(=O)N(Cc1ccco1)C(C(=O)NC1CCCCC1)c1cccnc1)c1ccco1 (stereo not drawn) do in these assays?
CYP2C9 inh: 22; CYP2C9 activ: 0.8; Mac1 fbg enh: 0; CYP2C19 inh: 19; CYP2C19 act: 0.8; Mac1 fbg inh: 5

Results for O=C(C1=COCCO1)N1CCN(S(=O)(=O)c2cccc(Cl)c2Cl)CC1 ?
CYP2C9 inh: 17; CYP2C9 activ: 0.8; Mac1 fbg enh: -2; CYP2C19 inh: 25; CYP2C19 act: 0.7; Mac1 fbg inh: 14

How did COc1ccc(CC(C(=O)Nc2cccc(F)c2)c2nn[nH]n2)c(OC)c1 (stereo not drawn) do in these assays?
CYP2C9 inh: 32; CYP2C9 activ: 0.7; Mac1 fbg enh: 3; CYP2C19 inh: 29; CYP2C19 act: 0.7; Mac1 fbg inh: 2

How did Cc1c(Br)c([N+](=O)[O-])nn1CC(=O)NCc1cccnc1 do in these assays?
CYP2C9 inh: 68*; CYP2C9 activ: 0.3; Mac1 fbg enh: -4; CYP2C19 inh: 90*; CYP2C19 act: 0.1; Mac1 fbg inh: 2

Results for CCOC(=O)c1ccc(NC(=O)CSc2nnc(CNC(=O)c3c(F)cccc3Cl)o2)cc1 ?
CYP2C9 inh: 58*; CYP2C9 activ: 0.4; Mac1 fbg enh: 1; CYP2C19 inh: 24; CYP2C19 act: 0.8; Mac1 fbg inh: 10

How did CN1CCN(c2ccccc2NC(=O)COc2ccc(Br)cc2)CC1 do in these assays?
CYP2C9 inh: 80*; CYP2C9 activ: 0.2; Mac1 fbg enh: 0; CYP2C19 inh: 48; CYP2C19 act: 0.5; Mac1 fbg inh: -20

How did C=CCn1c(SCC(=O)Nc2ccc3c(c2)OCO3)nnc1-c1ccccc1 do in these assays?
CYP2C9 inh: 52*; CYP2C9 activ: 0.5; Mac1 fbg enh: -7; CYP2C19 inh: 54*; CYP2C19 act: 0.5; Mac1 fbg inh: 4

Results for COC(=O)c1oc2ccccc2c1N ?
CYP2C9 inh: -9; CYP2C9 activ: 1.1; Mac1 fbg enh: -1; CYP2C19 inh: 9; CYP2C19 act: 0.9; Mac1 fbg inh: -46

How did CN1C(=O)CC(C(=O)Nc2ccc(F)cc2)SC1=Nc1ccc2c(c1)OCO2 (stereo not drawn) do in these assays?
CYP2C9 inh: 99*; CYP2C9 activ: 0; Mac1 fbg enh: -1; CYP2C19 inh: 58*; CYP2C19 act: 0.4; Mac1 fbg inh: -59
